Sampled rows, rich in hits. Any-hit rate of the full collection: about 3.7%.
BoNT-F LC inh – inhibitors of Botulinum neurotoxin F light chain protease. Multiplex microsphere protease cleavage assay, flow cytometry. inhibition, % at 10 µM. hit rate 0.22% among 360,000. AID 588497; in the data active means inhibition above about 35%, passing the limit was not always enough; inconclusive means no clear call, values can overlap the other calls; further: plate controls were buffer without enzyme for full effect and enzyme alone for no effect
Anthrax LF prot – anthrax lethal factor protease inhibition | P15917 | multiplex microsphere protease cleavage assay, LF | inhibition, % at 10 µM | hit rate 0.12% among 360,000; further: plate controls were buffer without enzyme for full effect and enzyme alone for no effect
MazEF act – MazEF (E. coli) toxin RNase activation; hit rate 0.32% among 350,000; FAM/BHQ RNA-DNA oligo cleavage fluorescence, 5 h; activation, % at 20 µM; P0AE70; in the data active means activation above about 50%
BoNT-A LC inh2 – BoNT A light chain protease inhibition; multiplex microsphere protease substrate cleavage, flow cytometry; inhibition, % at 10 µM; hit rate 0.17% among 360,000; AID 588499; further: plate controls were buffer without enzyme for full effect and enzyme alone for no effect
Bead autofluor – compound fluorescence in toxin protease inhibitor counterscreen. AID 624483. hit rate 3.1% among 360,000. fluorescence intensity (no concentration beside the values). compound autofluorescence counterscreen, microsphere flow cytometry; stronger effect = higher value; in the data active means fluorescence intensity above about 16000; inconclusive means no clear call, values can overlap the other calls
Numbers without * were called inactive; ? = inconclusive; . = no result shown; + = active, no number. Unless noted, no stated cut-off is given here; in the data, active means inhibition above about 30%; inconclusive means no clear call, values can overlap the other calls; inactive means below that.

SMILES	BoNT-F LC inh	Anthrax LF prot	MazEF act	BoNT-A LC inh2	Bead autofluor
O=c1[nH]c(C2CCN(S(=O)(=O)c3ccc4c(c3)OCCO4)CC2)nc2c1nnn2Cc1ccc(F)cc1	3	10	15	2	3524
O=C(NCc1ccc(F)cc1)c1cc(C2CCCCN2S(=O)(=O)c2cccc3cccnc23)on1 (stereo not given)	2	0	.	0	3847
COc1cccc(C(=O)Nc2c(F)cccc2F)c1	7	-6	-1	0	4107
COc1ccccc1Oc1ccccc1C(=O)O	0	1	0	1	16152*
CCOC(=O)c1cnc2c(cnn2C)c1NCCC(O)C(F)(F)F (stereo not given)	4	-2	0	3	21233*
CCCn1nc(CC(=O)O)c2ccccc2c1=O	5	0	5	0	2754
CCCc1nc2oc3c(NCC4CCCO4)ncnc3c2c2c1COC(C)(C)C2 (stereo not given)	0	1	7	1	22258*
Cc1ccc(-c2ccc(S(=O)(=O)N3CCN(C)CC3)cc2)cc1	1	-2	-8	1	21880*
CC(=O)Nc1cccc(N2C(=O)CCC2=O)c1	-6	-2	3	0	2462
NC(=O)c1cn(C2CCCCC2)c2ccccc2c1=O	41*	14	6	-2	3613
O=C1N(CN2CCC3(CC2)OCCO3)c2ccccc2C12OCCCO2	2	-1	0	3	22108*
C=CCOc1ccccc1C1NC(=O)NC(C)=C1C(=O)NCc1ccccc1 (stereo not given)	-5	1	3	?	17255*
Cc1ccccc1-n1c(SCC(=O)NC2CC2)nc2ccccc2c1=O	-10	-6	8	0	4383
CC(=O)c1ccc(NC(=O)Cc2cccs2)cc1	?	3	-23	1	3432
COc1ccc(OC)c(NC(=O)c2ccc(NC3=NC4CS(=O)(=O)CC4S3)cc2)c1 (stereo not given)	-18	-16	4	0	5472
COc1ccc(N(CC(=O)NCCSC2CCCCC2)S(C)(=O)=O)c(OC)c1	-10	-1	2	?	18476*
CCN(CC)S(=O)(=O)c1cccc(C(=O)Nc2cccnc2)c1	3	-8	-10	?	22467*
COc1ccc(C(O)P(=O)(OC2CCCCC2)c2ccc(N(C)C)cc2)cc1OC (stereo not given)	-1	-1	-1	0	22879*
COc1cccc(-c2nn3c(-c4cccc(C)c4)nnc3s2)c1	-7	-4	3	-4	17527*
CC(C)c1nc2oc3c(NCCO)ncnc3c2c2c1COC(C)(C)C2	?	15	8	-1	3544
Oc1[nH]c2ccccc2c1N=Nc1ccccc1F	0	1	+	0	2465
COc1ccc(N2CCN(C3CC(=O)NC3=O)CC2)cc1 (stereo not given)	-10	-5	-8	?	24614*
COC(=O)Cn1c2ccccc2c2nc3ccccc3nc21	?	-16	-18	-1	4077
C=CCc1cccc2cc(C(=O)NC(C)(C)C)c(=O)oc12	-10	-1	1	0	2128
CCCCCCn1c(=O)n2n(c1=O)[C@@H]1CN(S(=O)(=O)c3ccc(C)cc3)C[C@]1(O)[C@@H](OC(=O)NCc1ccco1)C2	-5	5	5	-1	4370
SMILES	BoNT-F LC inh	Anthrax LF prot	MazEF act	BoNT-A LC inh2	Bead autofluor
COC(=O)c1noc(-c2ccc(C)cc2)n1	-1	-4	6	0	23185*
Cc1c(C(=O)NCc2ccc(F)cc2)sc(=O)n1Cc1ccc(C(=O)c2ccccc2)cc1	2	0	.	0	5767
O=C(CSc1nc2ccc([N+](=O)[O-])cc2[nH]1)NC1CCCCC1	2	2	2	?	20507*
CCC(C)N(C(=O)Cn1nnc(-c2ccc(F)cc2)n1)C1CCS(=O)(=O)C1 (stereo not given)	-5	-2	-2	0	?
Cc1oc2ccc(O)cc2c1C(=O)c1ccccc1	?	-5	15	0	3623
COc1ccc2nc(Nc3nc(CSc4nnnn4-c4ccccc4)cc(=O)[nH]3)nc(C)c2c1	3	-2	-197	-1	10731
CCOP(=O)(c1ccc(N(C)C)cc1)C(O)c1cccnc1 (stereo not given)	?	-23	4	-1	4211
COc1cc(OC)c(OC)cc1CNC1CCCCCC1	2	1	0	4	18257*
O=C(Nc1ccccc1F)c1ccc2sc([C@@H]3O[C@H](CO)[C@H](O)[C@H](O)[C@H]3O)nc2c1	-2	1	.	0	3775
Cc1ccc(C)c(NC(=O)CSc2nnc([C@@H](N)Cc3ccccc3)o2)c1	-5	-4	-8	-3	24097*
CCCCC1CC1C(=O)Nc1ccc(OC)c(OC)c1 (stereo not given)	-3	0	-2	0	16567*
O=C(CN1CCCCC1)N/N=C/c1ccc(Cl)cc1	.	.	11	.	.
COC(=O)c1ccccc1S(=O)(=O)Oc1ccc(-c2ccc(C(=O)O)cc2)cc1	37*	-14	-3	-3	3745
Cc1ccc(S(=O)(=O)Nc2csc(C)c2C(=O)O)cc1	.	.	1	.	.
O=C(NC(c1ccccc1)c1ccccc1)c1ccccc1	-3	2	5	0	2977
COc1ccc(Cn2c(=O)[nH]c3cc(C(=O)NCCCOC(C)C)ccc3c2=O)cc1	1	-4	1	-1	?
NS(=O)(=O)c1ccc(NC(=O)CNC(=O)c2ccc3c(c2)OCO3)cc1	0	-2	4	0	4208
O=C(O)COc1ccc2c3c(c(=O)oc2c1)CCCC3	5	0	9	0	4477
Cc1ccc(S(=O)(=O)N2CCOCC2)cc1C(=O)Nc1c(C)n(C)n(-c2ccccc2)c1=O	-3	-4	-2	?	22630*
Cc1ccc(CS(=O)(=O)CCC(=O)NCCc2ccccc2)cc1	10	1	-19	0	3901
CCc1ccc(CCC(=O)Nc2nnc(CC)s2)o1	2	-2	-12	0	16177*
COc1cc(CNC2CCCCCC2)cc(OC)c1OC	2	0	-6	1	22719*
Cc1cccc(/C(N)=N/OC(=O)Cc2cccs2)c1	4	-2	-5	2	19950*
Cc1ccc(CNC(=O)Cc2ccc(-c3ccccc3)cc2)cc1	-5	-3	8	-4	25102*
O=C(c1ccc(=O)oc1)N1CCN(C(c2ccccc2)c2ccccc2)CC1	-4	-3	-3	?	23517*
